{"source": "ChEMBL document CHEMBL1157539", "about": "“Thousands of chemical starting points for antimalarial lead identification” (Nature, 2010)", "data": [{"test_system": "Plasmodium falciparum", "experiment": "GSK_TCMDC: Inhibition of Plasmodium falciparum 3D7 in whole red blood cells, using parasite LDH activity as an index of growth. Test compounds present at 2uM", "format": "functional", "units": {"Inhibition": "%"}, "values": [{"smiles": "CC(C)CC(=O)N1CCNC[C@@H]1C(=O)NCc1ccc(Cl)c(Cl)c1.O=C(O)C(F)(F)F", "Inhibition": 99}, {"smiles": "Cc1ccc2[nH]c(-c3cc(-c4cccc(CCN5CCOCC5)c4)cnc3N)nc2c1.O=C(O)C(F)(F)F", "Inhibition": 100}, {"smiles": "CC(=O)Nc1nc(C(=O)Nc2cccc(-c3cccc(-c4nc5ccccc5[nH]4)c3)c2)cs1", "Inhibition": 100}, {"smiles": "Oc1ccccc1-c1nc2cccnc2n1CCc1cccc(C(F)(F)F)c1", "Inhibition": 93}, {"smiles": "CCCCOc1c(CNCCCCCCNCc2ccc3ccccc3c2OCCCC)ccc2ccccc12.CS(=O)(=O)O", "Inhibition": 96}, {"smiles": "O=C(O)C(F)(F)F.Oc1ccc(CCNc2nc(NCc3ccc4cc(Cl)ccc4c3)nc(N3CCNCC3)n2)cc1", "Inhibition": 92}, {"smiles": "COc1ccc2c(O)c(C3CCC(c4ccc(Cl)cc4)CC3)c(C)nc2c1", "note": "(stereo not given)", "Inhibition": 97}, {"smiles": "O=C(Nc1ccc(OC2CCN(Cc3ccc(F)cc3)C2)c(Cl)c1)c1ccco1.O=C(O)C(F)(F)F", "note": "(stereo not given)", "Inhibition": 96}, {"smiles": "CC[C@H](C)CNC(=O)c1cncc(-c2ccc(CNC3CCCC3)cc2)c1.O=C(O)C(F)(F)F", "Inhibition": 97}, {"smiles": "Cc1cc(NC(=O)c2ccco2)ccc1OC1CCN(Cc2ccccc2)CC1.O=C(O)C(F)(F)F", "Inhibition": 93}, {"smiles": "CCOCc1cnc(C)nc1CNC(=O)c1c(C)[nH]c2ccc(C)cc12", "Inhibition": 84}, {"smiles": "O=C1CC(C(=O)O)CC(=O)N1", "Inhibition": 94}, {"smiles": "Cc1cc(O)c(CN(C)Cc2ccc3c(c2)OCCO3)cc1C(C)C", "Inhibition": 98}, {"smiles": "O=C(Nc1cccc(CN2CCCN(Cc3ccc(F)cc3)CC2)c1)c1cc2ccccc2s1.O=C(O)C(F)(F)F", "Inhibition": 91}, {"smiles": "Clc1ccc2c(N3CCCNCC3)ccnc2c1", "Inhibition": 100}, {"smiles": "CCCc1c(C(=O)OCC)c2cc(O)ccc2n1-c1ccc(OC)cc1", "Inhibition": 100}, {"smiles": "COc1ccc2nccc(N(C)CC3(O)CCN(CCc4ccc5c(c4)OCCO5)CC3)c2n1.Cl", "Inhibition": 100}, {"smiles": "Cl.N#Cc1ccc2c(c1)CCN(CCC1CCC(NC(=O)/C=C/c3c[nH]c4ccc(F)cc34)CC1)CC2", "note": "(stereo not given)", "Inhibition": 100}, {"smiles": "O=C(Cc1ccccc1)NC(CCN1CCC(NC(=O)c2ccc(Cl)cc2)CC1)c1ccc(Cl)c(Cl)c1", "note": "(stereo not given)", "Inhibition": 85}, {"smiles": "CCOc1ccc2[nH]c(C)cc(=NN=Cc3ccccc3)c2c1", "Inhibition": 96}, {"smiles": "CC(C)Oc1cc2c(cc1NS(=O)(=O)c1ccc(-c3ccc(Cl)cc3)cc1F)CCN(C)CC2.Cl", "Inhibition": 88}, {"smiles": "O=C(Cc1ccccc1)NC(CCN1CCC(O)(c2cccc(C(F)(F)F)c2)CC1)c1ccc(Cl)c(Cl)c1", "note": "(stereo not given)", "Inhibition": 96}, {"smiles": "CN1CCCN(Cc2ccc(-c3ccc(NC(=O)c4cccc(Cl)c4)cc3)cc2)CC1.O=C(O)C(F)(F)F", "Inhibition": 95}, {"smiles": "Cc1[nH]c(C)c(-c2ccc(Br)cc2)c(=O)c1Cl", "Inhibition": 94}, {"smiles": "CCc1c[nH]c2c(N3CCCC3=O)cc(C(=O)N[C@@H](Cc3ccccc3)[C@H](O)CNC3CCCCC3)cc12.O=CO", "Inhibition": 100}, {"smiles": "CC(C)(C)OC(=O)NCc1ccc(Nc2nnc(-c3ccc(OCC(=O)NCc4ccc(C(C)(C)C)cc4)c([N+](=O)[O-])c3)o2)cc1", "Inhibition": 96}, {"smiles": "CN(C(=O)c1ccccc1)C1c2cc(C#N)ccc2OC(C)(C)C1O", "note": "(stereo not given)", "Inhibition": 97}, {"smiles": "O=C(O)C(F)(F)F.c1ccc(CNCCn2c(-c3ccc4c(c3)CCO4)nc3c(N4CCCC4)cccc32)cc1", "Inhibition": 82}, {"smiles": "Cc1ccc(-c2cncc(-c3cc(NC4CCN(Cc5ccccc5)CC4)nc(-c4ccccc4)n3)c2)cc1", "Inhibition": 100}, {"smiles": "N#Cc1ccc2c(c1)CN(C1CCC(NC(=O)C3=Cc4cc(Cl)ccc4OC3)CC1)CCC2", "note": "(stereo not given)", "Inhibition": 93}, {"smiles": "COCc1ccccc1C(=O)NCCOc1cc(C)cc(C)c1", "Inhibition": 96}, {"smiles": "COc1c(OC)c(OC)c2ccccc2c1CNCCCCCCNCc1c(OC)c(OC)c(OC)c2ccccc12.Cl", "Inhibition": 100}, {"smiles": "CCOCCCNc1sc(S(=O)(=O)c2ccccc2)nc1S(=O)(=O)c1ccc(C)cc1", "Inhibition": 96}, {"smiles": "O=C(O)c1ccc2nc(-c3ccccn3)c(-c3ccccn3)nc2c1", "Inhibition": 97}, {"smiles": "c1ccc(Oc2ccc(Nc3ccnc4cc(-c5cccc(CN6CCOCC6)c5)ccc34)cc2)cc1", "Inhibition": 100}, {"smiles": "CCC[C@@H](/C=N/N(C)C(=O)OC(C)(C)C)NC(=O)[C@H](CC(C)C)NC(=O)c1cc2cccc(OC)c2o1", "Inhibition": 88}, {"smiles": "N#Cc1ccc(N/C(=N\\c2ccccc2Br)N(C2CCCCC2)C2CCCCC2)c(O)c1", "Inhibition": 99}, {"smiles": "CC(ON1C(N)=NC(N)=NC1(C)C)c1ccccc1", "note": "(stereo not given)", "Inhibition": 96}, {"smiles": "Cc1cc(Cl)c(S(=O)(=O)N2CCc3ccccc32)cc1OCC(=O)NC1CCCCC1", "Inhibition": 100}, {"smiles": "CCOC(=O)c1ccc(-c2cnc(N)c(-c3nc4cccc(C)c4[nH]3)c2)cc1", "Inhibition": 100}]}, {"test_system": "Plasmodium falciparum", "experiment": "GSK_TCMDC: Inhibition of Plasmodium falciparum Dd2 in whole red blood cells, using parasite LDH activity as an index of growth. Test compounds present at 2uM", "format": "functional", "units": {"Inhibition": "%"}, "values": [{"smiles": "CC(C)CC(=O)N1CCNC[C@@H]1C(=O)NCc1ccc(Cl)c(Cl)c1.O=C(O)C(F)(F)F", "Inhibition": 16}, {"smiles": "Cc1ccc2[nH]c(-c3cc(-c4cccc(CCN5CCOCC5)c4)cnc3N)nc2c1.O=C(O)C(F)(F)F", "Inhibition": 99}, {"smiles": "CC(=O)Nc1nc(C(=O)Nc2cccc(-c3cccc(-c4nc5ccccc5[nH]4)c3)c2)cs1", "Inhibition": 82}, {"smiles": "Oc1ccccc1-c1nc2cccnc2n1CCc1cccc(C(F)(F)F)c1", "Inhibition": 36}, {"smiles": "CCCCOc1c(CNCCCCCCNCc2ccc3ccccc3c2OCCCC)ccc2ccccc12.CS(=O)(=O)O", "Inhibition": 89}, {"smiles": "O=C(O)C(F)(F)F.Oc1ccc(CCNc2nc(NCc3ccc4cc(Cl)ccc4c3)nc(N3CCNCC3)n2)cc1", "Inhibition": 38}, {"smiles": "COc1ccc2c(O)c(C3CCC(c4ccc(Cl)cc4)CC3)c(C)nc2c1", "note": "(stereo not given)", "Inhibition": 84}, {"smiles": "O=C(Nc1ccc(OC2CCN(Cc3ccc(F)cc3)C2)c(Cl)c1)c1ccco1.O=C(O)C(F)(F)F", "note": "(stereo not given)", "Inhibition": 97}, {"smiles": "CC[C@H](C)CNC(=O)c1cncc(-c2ccc(CNC3CCCC3)cc2)c1.O=C(O)C(F)(F)F", "Inhibition": 5}, {"smiles": "Cc1cc(NC(=O)c2ccco2)ccc1OC1CCN(Cc2ccccc2)CC1.O=C(O)C(F)(F)F", "Inhibition": 95}, {"smiles": "CCOCc1cnc(C)nc1CNC(=O)c1c(C)[nH]c2ccc(C)cc12", "Inhibition": 65}, {"smiles": "O=C1CC(C(=O)O)CC(=O)N1", "Inhibition": 88}, {"smiles": "Cc1cc(O)c(CN(C)Cc2ccc3c(c2)OCCO3)cc1C(C)C", "Inhibition": 47}, {"smiles": "O=C(Nc1cccc(CN2CCCN(Cc3ccc(F)cc3)CC2)c1)c1cc2ccccc2s1.O=C(O)C(F)(F)F", "Inhibition": 36}, {"smiles": "Clc1ccc2c(N3CCCNCC3)ccnc2c1", "Inhibition": 99}, {"smiles": "CCCc1c(C(=O)OCC)c2cc(O)ccc2n1-c1ccc(OC)cc1", "Inhibition": 99}, {"smiles": "COc1ccc2nccc(N(C)CC3(O)CCN(CCc4ccc5c(c4)OCCO5)CC3)c2n1.Cl", "Inhibition": 96}, {"smiles": "Cl.N#Cc1ccc2c(c1)CCN(CCC1CCC(NC(=O)/C=C/c3c[nH]c4ccc(F)cc34)CC1)CC2", "note": "(stereo not given)", "Inhibition": 83}, {"smiles": "O=C(Cc1ccccc1)NC(CCN1CCC(NC(=O)c2ccc(Cl)cc2)CC1)c1ccc(Cl)c(Cl)c1", "note": "(stereo not given)", "Inhibition": 23}, {"smiles": "CCOc1ccc2[nH]c(C)cc(=NN=Cc3ccccc3)c2c1", "Inhibition": 8}, {"smiles": "CC(C)Oc1cc2c(cc1NS(=O)(=O)c1ccc(-c3ccc(Cl)cc3)cc1F)CCN(C)CC2.Cl", "Inhibition": 2}, {"smiles": "O=C(Cc1ccccc1)NC(CCN1CCC(O)(c2cccc(C(F)(F)F)c2)CC1)c1ccc(Cl)c(Cl)c1", "note": "(stereo not given)", "Inhibition": 32}, {"smiles": "CN1CCCN(Cc2ccc(-c3ccc(NC(=O)c4cccc(Cl)c4)cc3)cc2)CC1.O=C(O)C(F)(F)F", "Inhibition": 64}, {"smiles": "Cc1[nH]c(C)c(-c2ccc(Br)cc2)c(=O)c1Cl", "Inhibition": 77}, {"smiles": "CCc1c[nH]c2c(N3CCCC3=O)cc(C(=O)N[C@@H](Cc3ccccc3)[C@H](O)CNC3CCCCC3)cc12.O=CO", "Inhibition": 98}, {"smiles": "CC(C)(C)OC(=O)NCc1ccc(Nc2nnc(-c3ccc(OCC(=O)NCc4ccc(C(C)(C)C)cc4)c([N+](=O)[O-])c3)o2)cc1", "Inhibition": 82}, {"smiles": "CN(C(=O)c1ccccc1)C1c2cc(C#N)ccc2OC(C)(C)C1O", "note": "(stereo not given)", "Inhibition": 4}, {"smiles": "O=C(O)C(F)(F)F.c1ccc(CNCCn2c(-c3ccc4c(c3)CCO4)nc3c(N4CCCC4)cccc32)cc1", "Inhibition": 85}, {"smiles": "Cc1ccc(-c2cncc(-c3cc(NC4CCN(Cc5ccccc5)CC4)nc(-c4ccccc4)n3)c2)cc1", "Inhibition": 66}, {"smiles": "N#Cc1ccc2c(c1)CN(C1CCC(NC(=O)C3=Cc4cc(Cl)ccc4OC3)CC1)CCC2", "note": "(stereo not given)", "Inhibition": 8}, {"smiles": "COCc1ccccc1C(=O)NCCOc1cc(C)cc(C)c1", "Inhibition": 95}, {"smiles": "COc1c(OC)c(OC)c2ccccc2c1CNCCCCCCNCc1c(OC)c(OC)c(OC)c2ccccc12.Cl", "Inhibition": 71}, {"smiles": "CCOCCCNc1sc(S(=O)(=O)c2ccccc2)nc1S(=O)(=O)c1ccc(C)cc1", "Inhibition": 87}, {"smiles": "O=C(O)c1ccc2nc(-c3ccccn3)c(-c3ccccn3)nc2c1", "Inhibition": 18}, {"smiles": "c1ccc(Oc2ccc(Nc3ccnc4cc(-c5cccc(CN6CCOCC6)c5)ccc34)cc2)cc1", "Inhibition": 100}, {"smiles": "CCC[C@@H](/C=N/N(C)C(=O)OC(C)(C)C)NC(=O)[C@H](CC(C)C)NC(=O)c1cc2cccc(OC)c2o1", "Inhibition": 61}, {"smiles": "N#Cc1ccc(N/C(=N\\c2ccccc2Br)N(C2CCCCC2)C2CCCCC2)c(O)c1", "Inhibition": 96}, {"smiles": "CC(ON1C(N)=NC(N)=NC1(C)C)c1ccccc1", "note": "(stereo not given)", "Inhibition": 58}, {"smiles": "Cc1cc(Cl)c(S(=O)(=O)N2CCc3ccccc32)cc1OCC(=O)NC1CCCCC1", "Inhibition": 93}, {"smiles": "CCOC(=O)c1ccc(-c2cnc(N)c(-c3nc4cccc(C)c4[nH]3)c2)cc1", "Inhibition": 79}]}]}
